Activity calls are given as the source filed them. Unless noted, no rule for the calls is given here.

The subject of assay [1] is Wnt5a (protein binding on small-molecule microarray). Kind of assay: small molecules binding Wnt5a protein – biophysical, small-molecule microarray, 635/667 nm fluorescence, primary screen (AID 1142).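 Also: fluorescence read at 667 nm with signal to noise per printed feature.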 To be noted: 635 nm fluorescence, higher = more signal.
A short description of assay [2]: ATP-based viability of Huh7 replicon cells – cell-based, CellTiter-Glo luminescence, basal, 48 h, cytotoxicity control for HCV replication inhibitor project, primary screen (AID 1143).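 Also: Huh7 hepatoma cells carrying a hepatitis C replication reporter with no stimulus; test concentration not given here.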 To be noted: higher = more signal, called active from +8 up or from −8 down. On the technique in general: In antiviral work, replicon cells carry a viral genome segment that copies itself.

Assay [3] is described as follows: Pseudomonas biofilm growth suppression – PAO1 strain, BacTiter-Glo luminescence, LB-PBS, primary screen (AID 1144). Conditions: P. aeruginosa PAO1 biofilm, 12 h, higher = more signal.
Assay [4] in a line: basal CRE-LacZ reporter activity in PC12 – cell-based, unstimulated, primary screen (AID 1145). Conditions: no forskolin, luminescence, 4.5 h, higher = more signal, called active from +8 up or from −8 down.
The nature of assay [5]: forskolin-driven CRE-LacZ activity in PC12 – cell-based, CRE-LacZ reporter, forskolin-stimulated, primary screen (AID 1146).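 Also: PC12 cells with 6xCRE LacZ reporter stimulated by forskolin 10 µM; beta-galactosidase reporter signal reflecting CREB driven transcription.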 Conditions: luminescence, 4.5 h, higher = more signal, called active from +8 up or from −8 down.
Assay [6] has as its target Streptavidin (Streptomyces avidinii) (UniProt P22629). The assay can be described thus: compounds binding control protein streptavidin – biophysical, small-molecule microarray, 635/667 nm fluorescence, artefact control for SMM compound annotation, primary screen (AID 1147).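 Also: signal reflects streptavidin binding to arrayed compounds as a control protein.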 To be noted: higher = more signal.
The nature of assay [7]: probe aInhba binding on compound microarray – biochemical, small-molecule microarray, 635/667 nm fluorescence, primary screen (AID 1148).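 Also: score merges 667nm spot fluorescence with signal-to-noise for antibody binding to printed compounds.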 To be noted: higher = more signal.
In assay [8] the target is Torsin-1A (Homo sapiens) (UniProt O14656). Kind of assay: TOR1A wild-type binding on microarray – cell lysate, small-molecule microarray, lysate, 635/667 nm, primary screen (AID 1149). To be noted: COS7 hTOR1A-WT lysate, 635 nm fluorescence, higher = more signal.
Sequence of Torsin-1A (Homo sapiens) (O14656 whole entry, looked up): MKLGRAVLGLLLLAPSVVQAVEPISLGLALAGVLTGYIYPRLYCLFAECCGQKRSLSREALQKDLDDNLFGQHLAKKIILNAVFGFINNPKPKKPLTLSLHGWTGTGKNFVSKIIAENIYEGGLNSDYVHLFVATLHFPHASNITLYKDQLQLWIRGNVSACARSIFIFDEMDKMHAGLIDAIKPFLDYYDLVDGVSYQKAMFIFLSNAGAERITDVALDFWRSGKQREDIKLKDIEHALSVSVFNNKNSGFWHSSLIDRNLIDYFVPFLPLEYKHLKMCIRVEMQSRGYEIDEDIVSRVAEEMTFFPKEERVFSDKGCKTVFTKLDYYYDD
Assay [9] has the same target. Kind of assay: torsin A mutant lysate binding on microarrays – cell lysate, small-molecule microarray, COS7 lysate, 635/667 nm fluorescence, primary screen (AID 1150).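 Also: score pools 667 nm emission and signal to noise measuring lysate protein binding.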 Conditions: COS7 hTOR1A mutant lysate, 635 nm fluorescence, higher = more signal.
The test system of assay [10] is Sonic hedgehog protein (Shh). The assay can be described thus: Sonic hedgehog microarray binding compounds – biochemical, small-molecule microarray, 635/667 nm fluorescence, primary screen (AID 1151).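 Also: Shh protein binding to compounds spotted on small-molecule microarray slides; score combines spot fluorescence intensity with signal-to-noise across triplicate slides.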 Conditions: 635 nm fluorescence, higher = more signal.
The nature of assay [11]: optical density shifts of acrAB sulA E. coli – strain DRC41, OD650, 48 h, E. coli filamentation inducer project, primary screen (AID 1152).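 Also: E. coli MC1000 strain DRC41 lacking acrAB efflux pump and sulA.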 To be noted: higher = more signal, called active from +8 up or from −8 down.
Assay [12] in a line: probe aLefty1 binding on compound microarray – biochemical, small-molecule microarray, 635/667 nm fluorescence, primary screen (AID 1153).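 Also: score merges spot fluorescence with signal-to-noise ratio from the scanned slide images.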 To be noted: higher = more signal.
Assay [13] in a line: plasmodial surface anion channel blockers, osmotic lysis – cell-based, P. falciparum Indochina, OD700, 1 h, primary screen (AID 1154). To be noted: P. falciparum Indochina infected RBC osmotic lysis, higher = more signal, called active from +8 up or from −8 down.
Assay [14] is described as follows: plasmodial surface anion channel blockers, osmotic lysis – cell-based, P. falciparum Indochina, OD700, 2 h, primary screen (AID 1155).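 Also: lysis reports solute entry through the parasite surface anion channel PSAC.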 Conditions: P. falciparum Indochina infected erythrocytes, higher = more signal, called active from +8 up or from −8 down.
A short description of assay [15]: changes in parasitized red cell lysis, either direction – P. falciparum Indochina, OD700, 3 h, PSAC antagonist project, primary screen (AID 1156). Conditions: P. falciparum-infected erythrocytes, osmotic lysis, higher = more signal, called active from +8 up or from −8 down.
A short description of assay [16]: plasmodial surface anion channel blockers, osmotic lysis – cell-based, P. falciparum Indochina, OD700, 18 h, primary screen (AID 1157). Conditions: P. falciparum Indochina infected erythrocytes, osmotic lysis OD700, 18 h; higher = more signal, called active from +8 up or from −8 down.
Assay [17] can be described thus: S6 kinase pathway phospho-S6 level changes – cell-based, A549, cytoblot, luminescence, serum-stimulated, primary screen (AID 1158).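 Also: serum-stimulated A549 lung adenocarcinoma cells; signal is phosphorylated S6 detected by cytoblot immunostaining with HRP secondary.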 To be noted: 5 h, higher = more signal.
The target of assay [18] is NADPH oxidase 2 (Homo sapiens) (UniProt P04839). The assay can be described thus: compounds shifting NOX2 Amplex Red fluorescence – cell-based, HEK293-NOX2, PMA-stimulated, NOX inhibitor project, primary screen (AID 1159). Also: test concentration not given here. Conditions: 45 min, higher = more signal, called active from +8 up or from −8 down.
Sequence of NADPH oxidase 2 (Homo sapiens) (P04839 whole entry, looked up): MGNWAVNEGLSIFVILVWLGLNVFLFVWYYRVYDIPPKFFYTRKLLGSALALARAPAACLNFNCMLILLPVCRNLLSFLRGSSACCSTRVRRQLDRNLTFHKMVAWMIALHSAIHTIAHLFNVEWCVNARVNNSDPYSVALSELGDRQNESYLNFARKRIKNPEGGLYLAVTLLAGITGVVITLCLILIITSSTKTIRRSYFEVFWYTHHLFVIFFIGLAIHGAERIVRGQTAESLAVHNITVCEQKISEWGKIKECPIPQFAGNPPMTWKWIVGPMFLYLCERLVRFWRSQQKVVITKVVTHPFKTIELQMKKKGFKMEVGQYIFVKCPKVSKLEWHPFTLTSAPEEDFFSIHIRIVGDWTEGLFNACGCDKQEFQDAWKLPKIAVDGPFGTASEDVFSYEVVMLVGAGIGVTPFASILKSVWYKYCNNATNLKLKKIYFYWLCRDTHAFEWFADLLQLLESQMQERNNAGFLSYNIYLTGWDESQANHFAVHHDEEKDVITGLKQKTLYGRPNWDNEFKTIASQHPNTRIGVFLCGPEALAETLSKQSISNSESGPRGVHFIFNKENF
The target of assay [19] is NADPH oxidase 4 (Homo sapiens) (UniProt Q9NPH5). The assay can be described thus: compounds shifting NOX4 Amplex Red fluorescence – cell-based, HEK293-NOX4, tetracycline-induced, NOX inhibitor project, primary screen (AID 1160). To be noted: HEK293-NOX4, Amplex Red H2O2 fluorescence, 45 min; higher = more signal, called active from +8 up or from −8 down.
Sequence of NADPH oxidase 4 (Homo sapiens) (Q9NPH5 whole entry, looked up): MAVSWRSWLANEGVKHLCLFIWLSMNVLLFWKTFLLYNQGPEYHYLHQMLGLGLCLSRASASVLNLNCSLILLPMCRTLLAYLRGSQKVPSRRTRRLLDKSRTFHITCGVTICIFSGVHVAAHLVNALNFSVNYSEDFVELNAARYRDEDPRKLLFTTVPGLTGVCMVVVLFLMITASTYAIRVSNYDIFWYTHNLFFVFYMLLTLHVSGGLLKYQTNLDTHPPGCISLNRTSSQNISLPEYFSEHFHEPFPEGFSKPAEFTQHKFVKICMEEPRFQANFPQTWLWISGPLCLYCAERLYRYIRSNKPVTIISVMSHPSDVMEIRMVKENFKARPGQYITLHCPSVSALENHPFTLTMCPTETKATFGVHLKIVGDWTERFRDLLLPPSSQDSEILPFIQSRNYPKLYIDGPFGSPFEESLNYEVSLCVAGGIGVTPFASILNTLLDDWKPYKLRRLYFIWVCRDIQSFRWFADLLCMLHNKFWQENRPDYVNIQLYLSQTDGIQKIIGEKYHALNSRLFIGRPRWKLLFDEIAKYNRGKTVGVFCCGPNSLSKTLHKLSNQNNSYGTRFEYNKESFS
The target in assay [20] is NADPH oxidase 5 (Homo sapiens) (UniProt Q96PH1). The assay can be described thus: compounds shifting NOX5 Amplex Red fluorescence – cell-based, HEK293-NOX5, NOX inhibitor project, primary screen (AID 1161). To be noted: HEK293-NOX5, ionomycin, 45 min, higher = more signal.
Sequence of NADPH oxidase 5 (Homo sapiens) (Q96PH1 whole entry, looked up): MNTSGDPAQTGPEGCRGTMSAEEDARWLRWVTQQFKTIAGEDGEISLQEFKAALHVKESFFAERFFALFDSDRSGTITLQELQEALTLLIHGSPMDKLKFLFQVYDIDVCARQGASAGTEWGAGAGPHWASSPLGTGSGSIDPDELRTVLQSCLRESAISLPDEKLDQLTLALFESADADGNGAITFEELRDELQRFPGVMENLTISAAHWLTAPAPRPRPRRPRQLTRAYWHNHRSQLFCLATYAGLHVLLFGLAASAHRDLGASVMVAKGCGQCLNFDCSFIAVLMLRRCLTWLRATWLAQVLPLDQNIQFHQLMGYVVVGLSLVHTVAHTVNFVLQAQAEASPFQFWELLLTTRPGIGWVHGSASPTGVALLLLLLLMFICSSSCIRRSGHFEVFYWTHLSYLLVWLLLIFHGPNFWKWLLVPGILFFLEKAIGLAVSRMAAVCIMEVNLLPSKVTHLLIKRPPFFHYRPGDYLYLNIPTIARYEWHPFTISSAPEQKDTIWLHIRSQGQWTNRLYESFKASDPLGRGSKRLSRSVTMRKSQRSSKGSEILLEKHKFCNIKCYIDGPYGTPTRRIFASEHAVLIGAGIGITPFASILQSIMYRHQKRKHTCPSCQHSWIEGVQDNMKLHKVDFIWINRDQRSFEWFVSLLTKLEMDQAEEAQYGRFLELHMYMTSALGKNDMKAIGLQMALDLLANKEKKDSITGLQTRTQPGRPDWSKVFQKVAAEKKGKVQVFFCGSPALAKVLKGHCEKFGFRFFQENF

Sequence of Streptavidin (Streptomyces avidinii) (P22629 whole entry, looked up): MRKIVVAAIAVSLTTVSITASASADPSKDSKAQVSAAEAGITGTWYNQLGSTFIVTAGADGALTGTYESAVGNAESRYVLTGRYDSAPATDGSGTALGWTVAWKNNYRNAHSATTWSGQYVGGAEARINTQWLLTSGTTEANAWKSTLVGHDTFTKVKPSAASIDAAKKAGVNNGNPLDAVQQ

Turning to `CCCC[C@@H]1C[C@H]1[C@@H](NC(=O)c1ccco1)c1ccccc1C(F)(F)F`, the composite z-score in [1] is 0.667; in assay [6], 1.42; in [7], 2.01; in assay [8], 0.408; in [9], -0.0311; in [10], 0.0509. This compound yielded a composite z-score in assay [12] of 2.47. In addition, the z-score in [2] is -0.547 (inactive); in assay [3] it was 0.431 (inactive); in [4], 0.773 (inactive); in [5], 1.3 (inactive); in assay [11] it was -1.91 (inactive); in assay [13], 0.233 (inactive). The z-score in assay [14] is 0.105 (inactive); in [15] it was -0.104 (inactive); in assay [16], 0.471 (inactive); in assay [17], -0.278; in assay [18], -0.295 (inactive); in assay [19], -1.28 (inactive). Besides, in assay [20], the z-score is -1.26.

Regarding `C=CCNC(=O)[C@@H]1[C@H]2C(=O)O[C@H](c3ccccc3)[C@H](c3ccccc3)N2[C@H](c2ccc(O)cc2)[C@@]12C(=O)N(C(=O)OCCOC)c1ccc(C#CCNC(N)=O)cc12`, the composite z-score in assay [1] was 0.468; in assay [6] it was 0.61; in assay [7] it was -0.131; in assay [8], 0.699; in [9] it was 0.594; in assay [10], 1.45. In [12], this compound showed a composite z-score of 0.0012. Also, the z-score in [2] is -2.23 (inactive); in assay [3], -0.298 (inactive); in [4], 0.35 (inactive); in assay [5], 0.273 (inactive); in assay [11], 0.411 (inactive); in assay [13], 0.691 (inactive). For the same compound, the z-score in [14] was -0.836 (inactive); in assay [15] it was 0.537 (inactive); in assay [16], -1.18 (inactive); in [17], 1.32; in [18], 1.08 (inactive); in [19], 0.438 (inactive). Besides, the z-score in assay [20] stood at 0.421.

For `COCCOC(=O)N1C(=O)[C@@]2(c3cc(C#Cc4ccc(OC)cc4)ccc31)[C@H](c1ccc(OCCO)cc1)N1[C@H](c3ccccc3)[C@H](c3ccccc3)OC(=O)[C@H]1[C@@H]2C(=O)N1CCN(c2ncccn2)CC1`, the composite z-score in assay [1] worked out at 0.377; in assay [6], 0.165; in [7], 0.0464; in assay [8] it was 0.846; in [9] it was 0.775; in assay [10], 1.69. The compound also registered a composite z-score in [12] of 0.042. The z-score in assay [2] is -0.438 (inactive); in [3] it was -0.112 (inactive); in [4], 0.0695 (inactive); in assay [5], 0.559 (inactive); in assay [11] it was -0.0791 (inactive); in assay [13], 5.07 (inactive). The z-score in assay [14] is 2.39 (inactive); in assay [15], 0.738 (inactive); in [16], 1.17 (inactive); in [17], -0.451; in assay [18], 0.938 (inactive); in [19] it was -1.34 (inactive). Also, the z-score in assay [20] turned out to be 0.656.

Turning to `C=C(C)[C@@H]1CC=C(C(O)C2C=CC3C(=O)N(C)C(=O)C3N2Nc2ccccc2)CC1` (stereo not given in full), the composite z-score in assay [1] came out at 0.297; in [6], 0.178; in [7] it was 0.0013; in assay [8], 0.425; in assay [9], 0.385; in [10] it was 1.89. This compound displayed a composite z-score in [12] of 0.42. For the same compound, the z-score in assay [2] is 0.435 (inactive); in assay [3], -0.309 (inactive); in assay [4], 0.626 (inactive); in assay [5], 1.26 (inactive); in assay [11], -1.54 (inactive); in assay [13], 1.89 (inactive). For the same compound, the z-score was 0.344 (inactive) in assay [14]; 0.683 (inactive) in [15]; 1.59 (inactive) in assay [16]; -0.549 in assay [17]; -1.1 (inactive) in [18]; -2.76 (inactive) in [19]. In [20], the z-score was -2.23.

For the compound `O=C1N[C@@H](Cc2ccccc2)C(=O)N2[C@@H]1C[C@@H](C(=O)O)[C@H]2c1cccc(OCCO)c1`, the composite z-score was 0.0465 in assay [1]; 0.0555 in assay [6]; -0.128 in assay [7]; 1.14 in [8]; 0.719 in assay [9]; 1.77 in [10]. Further, the composite z-score in [12] is 0.0903. Moreover, the z-score in assay [2] is -0.333 (inactive); in assay [3], -0.965 (inactive); in assay [4], 0.692 (inactive); in assay [5], 0.321 (inactive); in [11], 0.931 (inactive); in assay [13] it was 6.39 (inactive). The z-score was 1.12 (inactive) in assay [14]; -2.03 (inactive) in [15]; 0.375 (inactive) in assay [16]; 1.17 in [17]; -2.21 (inactive) in assay [18]; -2.89 (inactive) in assay [19]. The z-score in [20] was -0.102.

On to `COc1ccc(/C=C/C=O)cc1`, for which the composite z-score is 0.156 in assay [1]; 0.166 in assay [6]; -0.102 in assay [7]; -0.238 in assay [8]; 0.0564 in [9]; 1.6 in assay [10]. In assay [12], this compound had a composite z-score of 0.11. In addition, the z-score is 0.0307 (inactive) in assay [2]; -0.577 (inactive) in assay [3]; 0.209 (inactive) in [4]; 0.561 (inactive) in assay [5]; 0.0676 (inactive) in [11]; -0.0134 (inactive) in assay [13]. Besides, the z-score in assay [14] is -0.113 (inactive); in assay [15], 0.392 (inactive); in [16] it was 0.0327 (inactive); in assay [17] it was -0.416; in [18], -0.721 (inactive); in [19], -0.379 (inactive). In addition, the z-score in assay [20] is 0.589.

Regarding `CCC[C@@H]1C[C@@]1(CCC)[C@@H](NS(=O)(=O)c1cccc2cccnc12)c1ccc(Cl)cc1`, the composite z-score is 0.0298 in assay [1]; 0.633 in [6]; 0.0966 in assay [7]; -0.405 in assay [8]; 0.177 in assay [9]; -1.33 in assay [10]. In assay [12], this compound registered a composite z-score of 0.617. Also, the z-score in [2] was -2.15 (inactive); in assay [3] it was -0.0939 (inactive); in assay [4], -0.754 (inactive); in [5], 0.852 (inactive); in [11], -1.61 (inactive); in assay [13] it was 0.0126 (inactive). Moreover, the z-score was 0.765 (inactive) in assay [14]; -1.01 (inactive) in assay [15]; 1.01 (inactive) in assay [16]; 0.883 in assay [17]; -0.357 (inactive) in [18]; -0.382 (inactive) in assay [19]. The z-score in [20] was 0.127.

As for `C=CC(=C)[C@H]1Oc2ccccc2S(=O)(=O)N2CCC[C@@H]12`, the composite z-score was 0.0964 in assay [1]; 0.331 in assay [6]; -0.0332 in [7]; -1.02 in assay [8]; -1.06 in assay [9]; 0.0906 in assay [10]. In [12], this compound came in with a composite z-score of 0.131. In addition, the z-score was -4.18 (inactive) in assay [2]; 1.16 (inactive) in [3]; 0.483 (inactive) in assay [4]; 0.133 (inactive) in assay [5]; -0.829 (inactive) in [11]; 4.63 (inactive) in [13]. Moreover, the z-score was 0.751 (inactive) in [14]; -0.309 (inactive) in assay [15]; 0.01 (inactive) in assay [16]; 0.0928 in [17]; -0.0944 (inactive) in assay [18]; -1.04 (inactive) in assay [19]. Besides, the z-score in assay [20] is -1.38.

For the origin of these results see PubChem BioAssay.
